Results from PubChem BioAssay (NCI).
Values joined by “and” are separate entries in the source; they are usually repeats but may differ in a detail not shown here. Equal values may be shown once. Compounds without any hit were thinned out: in the full panel of roughly 83,000, 20% have a hit.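 Method: cells in 96-well plates; compound added at one concentration; 48 h incubation; percent growth measured; values under 10 scored active.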 A number with no mark means an inactive call. Active and inactive are the calls of the source.

System: MDA-MB-468 breast
Experiment: NCI-60 one-dose screen, 48 h (100 = growth as untreated, 0 = no growth, -100 = all killed)
Conditions: 10 µM unless noted

Row | Compound | growth
1 | O=C(/C=C/c1sc(Cl)nc1Cl)c1ccc(Br)cc1 | 63.2%
2 | Cc1ccc(/C=C/C(=O)C(=O)/C=C/c2ccc(C)cc2)cc1 | 110%
3 | N#CSCC1CC(O)(c2ccccc2)CC(c2ccc(F)cc2)O1 (centres undefined) | 5.99% (active)
4 | CCc1ccccc1-n1c(N)c(C#N)c(-c2ccc(N(C)C)cc2)c(C#N)c1=O | 116%
5 | COc1cc2c(=O)n(CCCN(C)C)c3c4cc5c(cc4ccc3c2cc1OC)OCO5 | 57.7%
6 | COc1ccc(CCN2C(=O)CCSC2=S)cc1OC | 19.8%
7 | CC(C)=CC/C=C(/C)[C@H]1CC[C@]2(C)[C@@H]1CC[C@@H]1[C@@]3(C)CCC(=O)NC(C)(C)[C@@H]3CC[C@]12C | -17.7% [100 µM] (active)
8 | O=C(O)C1(C(=O)O)CCC1.[NH2-].[NH2-].[Pt+2] | 106%
9 | CCN(CC)c1ccc2nc3c4ccccc4c(=NC(=O)c4ccccc4-c4c5ccc(N(CC)CC)cc5[o+]c5cc(N(CC)CC)ccc45)cc-3oc2c1 | -59.2% (active)
10 | CCCCn1c(C(=O)c2c[nH]c3ccccc23)n[nH]c1=S | 109%
11 | Oc1ccccc1O | 91.1%
12 | COc1ccc2c(CCCCC(c3ccccc3)c3ccccc3)c3[n+](cc2c1OC)CCc1cc2c(cc1-3)OCO2 | -75.3% (active)
13 | Oc1ccc(/C=N\Nc2ccccn2)c(O)c1 | 9.5% (active)
14 | COc1ccc(-c2cc(-c3cccnc3)nc3sc(C(=O)Nc4ccccc4)c(N)c23)cc1OC | 80.8%
15 | Oc1cccc(CCc2ccc(Oc3cc(CCc4cccc(O)c4)cc(O)c3O)cc2)c1 | 82.5%
16 | Cc1nn(-c2nc(-c3cc4ccccc4oc3=O)cs2)c(C)c1N=Nc1ccccc1 | 103%
17 | N=c1c2c(=N)n3c(nc2nc2n1-c1ccccc1Sc1ccccc1-2)sc1cc(Cl)ccc13 | -11.8% (active)
18 | CCN(CC)C(=O)c1cccnc1 | 109%
19 | COc1ccc(C2c3ccc4ccccc4c3Oc3ncnc(N)c32)cc1 (centres undefined) | 86.6%
20 | Oc1ccc2ccccc2c1/C=N\Nc1ccccn1 | -19.3% (active)

Row | Compound | growth
21 | C#Cc1ccc(NC(=O)c2ccc(/C=C/C(=O)c3nccn3C)cc2)cc1 | -54.6% (active)
22 | C=C(C)Cn1c(SCC(=O)c2cccs2)nc2sc3c(c2c1=O)CCCC3 | 68.6%
23 | O=C(O)CCCCCN1C(=O)/C(=C/c2ccc(O)c(O)c2)SC1=S | 103%
24 | CCN(CC)Cc1cc(Nc2c3ccc(Cl)cc3nc3ccc(OC)cc23)ccc1O | 60.5%
25 | CN(Cc1ccccc1)S(=O)(=O)/N=C1\NC(=O)NC1=C(Cl)Cl | 22.3%
26 | Cc1ccc(N=C2CSc3nnc(-c4csc5c4CCCC5)n3N2)cc1 | 17%
27 | O=CN1N=C(c2cccc(Nc3ccncc3)c2)CC1c1ccc2c(c1)OCO2 (centres undefined) | 88.7%
28 | COc1cc(-c2nc3sc4c(c3c(=O)[nH]2)CCCCCC4)cc(OC)c1OC | 20%
29 | C=C1C(=O)O[C@H]2[C@H]1CC/C(COC(=O)NCc1ccc(Cn3c(=O)sn(-c4ccc(C#N)cc4)c3=O)cc1)=C\CC[C@@]1(C)O[C@@H]21 | 7.72% (active)
30 | CCCCCCCCCCCCCCCCCCNC(=O)[C@H]1CSC(c2ccc(OC)cc2O)N1 (some centres undefined) | 115%
31 | CCCCCCCCCCCCCCCCCC1=NC(C)(C)CN1C(C)(C)CO | -100% (active)
32 | O=C1/C(=C/c2ccc(Cl)cc2)N=C(c2ccccc2)N1CCc1cccs1 | 72.4%
33 | CCN(CC)Cc1cc2[nH]c3c4ccc(Cl)cc4ncc3c2cc1OC | -12.8% (active) and -25.8% (active)
34 | COC1(OC)C2(Cl)CCC1(Cl)C(Cl)=C2Cl | 111%
35 | CC(C)=CCC[C@](C)(O)[C@H]1CC[C@]2(C)[C@@H]1CC[C@@H]1[C@@]3(C)C/C(=C/c4ccc(Br)cc4)C(=O)C(C)(C)[C@@H]3CC[C@]12C | 83.7%
36 | Cc1ccc(C)c(C(O)(c2cc(C)ccc2C)C2(O)CCCCC2)c1 | 90.5%
37 | O=C1c2c(O)cc(O)cc2-c2c(-c3ccc(O)cc3)oc3cc(O)cc1c23 | 46.4%
38 | CC(C)c1ccc(NC(=O)Cc2ccc(Nc3ncnc4cc(-c5cnn(CCN(C)C)c5)ccc34)cc2)cc1 | -86.9% [30 µM] (active)
39 | CCN(CC)CCOc1ccc(Nc2ncc3cc(-c4ccc(O)cc4)c(=O)n(C)c3n2)cc1 | 44.8%
